According to PubChem BioAssay (NCATS):
Records with an inconclusive call do not appear. Active and inactive are the calls of the source. Unless noted, the call rests on the fitted dose curve; in most records, active means well fitted curve in the direction sought with a large enough effect; inconclusive means small, poorly fitted or top-dose-only effect, or another doubt; inactive means no such curve, though single readings can be large; an effect the other way counts as inactive or inconclusive.

Legend:
[1] = target: Lysosomal acid glucosylceramidase (Homo sapiens) (UniProt P04062); assay: Glucocerebrosidase-p2 (AID 348; in the data active means potency below about 10 µM; further: potency means the concentration at half of the fitted maximal effect); conditions: purified GBA, blue fluorogenic substrate, 40 min
Method in brief: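 Compounds titrated from 0.6 nM upwards against 0.2 nM enzyme in pH 5.9 citric acid/KH2PO4, taurocholate, tween-20; blue fluorogenic substrate 80 uM, 40 min room temperature, stopped and read Ex 365/Em 440 for AC50.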

[2] = AP1 Signaling Pathway (AID 357; active means well fitted curve in either direction with a large enough effect, not every such curve was filed as active;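 further: ME-180 reporter cells stimulated with EGF at its EC50 level; on the % scale 0 is the no-effect control and ±100 the full control effect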); conditions: ME-180 AP-1-bla reporter, EGF-induced, beta-lactamase ratio, 5 h; at 7.69 µM (top of the series) unless noted
Method in brief: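 Titration-series screen for positive or negative modulators of EC50 EGF-induced signaling in ME-180 cells carrying an AP-1-driven beta-lactamase reporter. After 5 hours at 37 degrees Celsius, CCF4 460nm/530nm emission ratio gave %Activity; AC50 values derived.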

[3] = target: Cytochrome P450 1A2 (Homo sapiens) (UniProt P05177); assay: p450-cyp1a2 (AID 410; calls by dose curve; further: potency means the concentration at half of the fitted maximal effect); conditions: recombinant CYP1A2, luciferin-ME demethylation, luminescence; series mostly up to 57 µM
Method in brief: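 Luminescent readout of luciferin formed from Luciferin-ME by human CYP1A2; data normalized against complete inhibition by 57 uM furafylline. Enzyme 20nM, substrate 100uM at Km, 100mM KPO4 buffer, 60 min reaction at room temperature.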

[4] = NFAT Signaling Pathway (AID 444; active means well fitted curve in either direction with a large enough effect, not every such curve was filed as active;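 further: carbachol stimulus at about its EC50 of 1 µM final; on the % scale 0 is the no-effect control and ±100 the full control effect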); conditions: Jurkat NFAT-bla M1, carbachol, beta-lactamase ratio, 5 h; at 7.69 µM (top of the series) unless noted
Method in brief: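 Read-out: CCF4 FRET ratio (460 nm/530 nm) after 1 h RT dye loading, used for %activity and AC50 from titration series. Cells: Jurkat NFAT-β-lactamase/M1 line, treated with compound plus 1 uM carbachol for 5 h, 37 °C.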

[5] = Stat Signaling Pathway (AID 446; active means well fitted curve in either direction with a large enough effect, not every such curve was filed as active;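 further: ME-180 cervical cancer cells given 40 pM IL-6 alongside compound; SIE-controlled beta-lactamase reporter measured as 460/530 nm FRET emission ratio; on the % scale 0 is the no-effect control and ±100 the full control effect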); conditions: ME-180 SIE beta-lactamase reporter, IL-6 stimulated, 5 h; at 7.69 µM (top of the series) unless noted
Method in brief: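 IL-6/STAT signaling read in ME-180 cells via an SIE beta-lactamase reporter. Stimulus was 40 pM IL-6 (its AC50) for 5 hrs, so both activation and inhibition register.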

[6] = target: Glucocorticoid receptor (Homo sapiens) (UniProt P04150); assay: GR-GFP Redistribution (AID 450;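 active means compounds whose dose series gives a full or clear partial fitted curve of increased nuclear translocation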; further: potency means the concentration at half of the fitted maximal effect); conditions: U2OS GR-GFP nuclear translocation, laser cytometry, 2 h
[7] = target: Glucocorticoid receptor (Homo sapiens) (UniProt P04150); assay: GR-EFC Redistribution (AID 451; calls by dose curve; further: potency means the concentration at half of the fitted maximal effect); conditions: CHO-K1 GR-EFC translocation, beta-gal luminescence, 2 h
Method in brief: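 Translocation of GR-ED fusion to nuclear EA restores b-gal, read by luminescence after 1 h room-temperature detection. Engineered CHO-K1 biosensor cells, 1,000/well, exposed 2 h at 37 C to titrations up to 46 uM final.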

[8] = target: Mitogen-activated protein kinase 10 (Mus musculus) (UniProt Q61831); assay: JNK3 AlphaScreen Assay (AID 530; active means well fitted curve in either direction with a large enough effect, not every such curve was filed as active;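 further: kinase came from lysate of stimulated human HepG2 cells; signal reports phosphorylation of biotinylated GST-cJun 1-79 at Ser73 with 10 µM ATP; on the % scale 0 is the no-effect control and ±100 the full control effect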); conditions: JNK3 lysate, c-Jun phosphorylation; series mostly up to 57.1 µM
Method in brief: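 Compound titrations were preincubated 15 minutes at room temperature with substrate, antibody and pre-activated JNK3-containing HepG2 lysate. Reactions were started with 10 uM ATP and stopped with EDTA-containing bead buffer for AlphaScreen detection.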

[9] = target: Cytochrome P450 3A4 (Homo sapiens) (UniProt P08684); assay: qHTS Assay for Activators of Cytochrome P450 3A4 (AID 885); conditions: recombinant CYP3A4, Luciferin-PPXE luminescence, 60 min; series mostly up to 57.1 µM; further: nearly all actives have a fitted effect of over 65% in size
Method in brief: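 Quantitative HTS format: compounds preincubated with 20nM human CYP3A4 and Luciferin-PPXE substrate at KM, reaction started by NADPH regeneration, stopped after 60 min, luciferase luminescence read 20 min later.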

[10] = target: Cytochrome P450 2C19 (Homo sapiens) (UniProt P33261); assay: qHTS Assay for Inhibitors and Substrates of Cytochrome P450 2C19 (AID 899); conditions: recombinant CYP2C19, luciferin-H EGE luminescence; series mostly up to 57.1 µM; further: potency means the concentration at half of the fitted maximal effect; nearly all actives have a fitted effect of over 60% in size
Method in brief: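 5nM enzyme + 10uM Luciferin-H EGE (=KM), 50mM KPO4; cpd pin-transferred, 10 min 37C; NADPH regen, 60 min 37C; stopped w/ luciferin detection reagent, 20 min; luminescence. Normalized to 57uM ketoconazole (AC100).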

[11] = qHTS Assay for Lipid Storage Modulators (AID 1519; calls by dose curve); conditions: Drosophila S3 cells, BODIPY lipid droplet/cell ratio, laser cytometry, cells loaded with oleic acid; for activity change, negative = inhibition: at 57.5 µM (top of the series)
Method in brief: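 Cells seeded at 5,000 per well were treated with compounds over a concentration series and loaded with oleic acid (400 uM, as added). Lipid droplet fluorescence (488 nm excitation, 500-530 nm channel) was read by laser-scanning cytometry and normalized to 20 uM Triacsin C.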

[12] = target: Dual specificity protein kinase CLK4 (Homo sapiens) (UniProt Q9HAZ1); assay: qHTS Assay for Inhibitors of CDC-like Kinase 4 (Kinase-Glo Assay) (AID 1770); conditions: recombinant Clk4, Kinase-Glo ATP depletion luminescence; series mostly up to 66.7 µM; further: nearly all actives have a fitted effect of over 65% in size; further: potency means the concentration at half of the fitted maximal effect
Method in brief: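 Recombinant human Clk4 (25 nM) phosphorylated RS repeat peptide (100 uM) with 1 uM ATP in Tris pH 7.5/MgCl2/EGTA/DTT/Triton buffer for 4.5 h at room temperature. Residual ATP was quantified by Kinase-Glo luciferase luminescence.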

[13] = target: Dual specificity protein kinase CLK4 (Homo sapiens) (UniProt Q9HAZ1); assay: qHTS Assay for Inhibitors of CDC-like Kinase 4 (ADP-Glo Assay) (AID 1771); conditions: recombinant CLK4, ADP-Glo luminescence; series mostly up to 80 µM; further: nearly all actives have a fitted effect of over 70% in size; further: potency means the concentration at half of the fitted maximal effect
Method in brief: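 Luminescence from ADP-Glo reports ADP produced by 25 nM Clk4 acting on 100 uM RS repeat peptide with 1 uM ATP over 1 hr at room temperature; residual ATP is depleted before ADP is converted to ATP for detection.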

[14] = target: Dual specificity protein kinase CLK4 (Homo sapiens) (UniProt Q9HAZ1); assay: qHTS Assay for Inhibitors of CDC-like Kinase 4 (ADP-FP Assay) (AID 1795); conditions: Transcreener ADP fluorescence polarization; series mostly up to 50 µM; further: nearly all actives have a fitted effect of over 60% in size; further: potency means the concentration at half of the fitted maximal effect
Method in brief: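 Recombinant human Clk4 (6.25 nM) phosphorylated RS repeat peptide (100 uM) with 1 uM ATP in Tris pH 7.5/MgCl2/EGTA/DTT/Triton buffer for one hour. ADP was quantified by Transcreener competitive fluorescence polarization against an ADP calibration curve.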

[15] = target: Ubiquitin carboxyl-terminal hydrolase 1 (Homo sapiens) (UniProt O94782); assay: Inhibitors of USP1/UAF1: Pilot qHTS (AID 504865); conditions: purified USP1/UAF1, Ub-rhodamine cleavage fluorescence; series mostly up to 54.9 µM;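 further: rhodamine fluorescence freed from ubiquitin-rhodamine substrate followed over time; top concentration of the series differs between compounds; on the % scale 0 is the no-effect control and ±100 the full control effect; nearly all actives have a fitted effect of over 35% in size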
Method in brief: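 USP1/UAF1 complex (1nM) preincubated with compound 15 min at room temperature, then Ub-Rho substrate (150nM final) added. Fluorescence read kinetically at 480/540 nm, 6 reads every 60 seconds. Buffer: 50mM HEPES pH 7.8, 0.5mM EDTA, 0.1 mg/ml BSA, 1mM TCEP, 0.01% Tween-20.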

[16] = target: 3',5'-cyclic-AMP phosphodiesterase 4B (Homo sapiens) (UniProt Q07343); assay: qHTS Assay for Inhibitors of PDE-IV (AID 607; active means well fitted activation curve with a large enough effect in the main read-out, with a control signal flat, not every such curve was filed as active; further: % of control where 0% means no effect); conditions: HEK293 ACTOne CNG channel cells, membrane potential fluorescence; series mostly up to 22.9 µM
Method in brief: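 Live HEK293 cells with a modified cyclic nucleotide-gated (CNG) channel report intracellular cAMP via membrane-potential dye fluorescence (ex 535/em 590 nm). Endogenous PDE-IV was targeted. Compounds were tested at up to 22.9 uM final; RO 20-1724 100 uM served as control.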

[17] = qHTS Assay for Identification of Small Molecule Agonists for Hypoxia Response Element Signaling Pathway (AID 914; active means well fitted activation curve with a large enough effect in the signal ratio, with a control signal flat, not every such curve was filed as active; the % refers to the signal ratio; further: % of control where 0% means no effect); conditions: ME-180 (cervical carcinoma) HRE-bla reporter, beta-lactamase ratio, CoCl2, 17 h; activation: stronger effect = higher value
Method in brief: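 HRE-bla ME-180 assay for agonist-like enhancement of an EC50 CoCl2 stimulus: 17 h at 37 degrees Celsius, CCF4 for 2.5 h, ratiometric 460/530 nm signal converted to %Activity and fitted to AC50.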

[18] = target: Cytochrome P450 3A4 (Homo sapiens) (UniProt P08684); assay: qHTS Assay for Inhibitors and Substrates of Cytochrome P450 3A4 (AID 884); conditions: recombinant CYP3A4, Luciferin-PPXE luminescence; series mostly up to 57.1 µM; further: on the % scale 0 is the no-effect control and ±100 the full control effect; nearly all actives have a fitted effect of over 50% in size
Method in brief: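 20 nM human CYP3A4 with 25 uM Luciferin-PPXE (at KM) in 200 mM KPO4, preincubated 10 min with compound; NADPH regeneration started a 60 min RT reaction. Luciferin detected by luminescence, normalized to 57 uM ketoconazole as full inhibition.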

[19] = Confirmation and Secondary Assay for Modulators of Hemoglobin Beta Chain Splicing at IVS2 654 locus (AID 910); conditions: HeLa EGFP-654 splicing reporter, GFP fluorescence, 48 h; series mostly up to 38.3 µM;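 further: HeLa cells stably carrying EGFP split by mutant beta-globin IVS2-654 intron; per-well total GFP intensity by laser scanning cytometry after 2-day treatment; % of control where 0% means no effect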
Method in brief: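 Readout: per-well total peak green fluorescence (488 nm ex, 500–520 nm em) from objects 5–250 µm, reflecting correct splicing of an EGFP-654 reporter. Compounds were applied for 2 days at 37 °C to overnight-plated HeLa EGFP-654 cells; controls were DMSO and 500 nM IVS2-654 PNA.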

[20] = Confirmation and Secondary Assay for Modulators of Hemoglobin Beta Chain Splicing at IVS2 705 locus (AID 930); conditions: HeLa EGFP-705 splicing reporter, GFP fluorescence, 48 h; series mostly up to 38.3 µM;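 further: HeLa cells stably expressing the EGFP-705 splicing reporter; GFP fluorescence per well restored by corrected splicing of the IVS2-705 intron in EGFP; % of control where 0% means no effect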
Method in brief: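 HeLa IVS2-705 EGFP reporter cells, 500/well, compound 2 d at 37C; correct splicing yields fluorescent EGFP. Control: 500 nM antisense PNA. Read-out: total peak GFP intensity.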

[21] = measured here: cell count channel max response
[22] = measured here: lipid channel max response

Chain of Glucocorticoid receptor (Homo sapiens) (P04150 whole entry, looked up, the tested form may be a part): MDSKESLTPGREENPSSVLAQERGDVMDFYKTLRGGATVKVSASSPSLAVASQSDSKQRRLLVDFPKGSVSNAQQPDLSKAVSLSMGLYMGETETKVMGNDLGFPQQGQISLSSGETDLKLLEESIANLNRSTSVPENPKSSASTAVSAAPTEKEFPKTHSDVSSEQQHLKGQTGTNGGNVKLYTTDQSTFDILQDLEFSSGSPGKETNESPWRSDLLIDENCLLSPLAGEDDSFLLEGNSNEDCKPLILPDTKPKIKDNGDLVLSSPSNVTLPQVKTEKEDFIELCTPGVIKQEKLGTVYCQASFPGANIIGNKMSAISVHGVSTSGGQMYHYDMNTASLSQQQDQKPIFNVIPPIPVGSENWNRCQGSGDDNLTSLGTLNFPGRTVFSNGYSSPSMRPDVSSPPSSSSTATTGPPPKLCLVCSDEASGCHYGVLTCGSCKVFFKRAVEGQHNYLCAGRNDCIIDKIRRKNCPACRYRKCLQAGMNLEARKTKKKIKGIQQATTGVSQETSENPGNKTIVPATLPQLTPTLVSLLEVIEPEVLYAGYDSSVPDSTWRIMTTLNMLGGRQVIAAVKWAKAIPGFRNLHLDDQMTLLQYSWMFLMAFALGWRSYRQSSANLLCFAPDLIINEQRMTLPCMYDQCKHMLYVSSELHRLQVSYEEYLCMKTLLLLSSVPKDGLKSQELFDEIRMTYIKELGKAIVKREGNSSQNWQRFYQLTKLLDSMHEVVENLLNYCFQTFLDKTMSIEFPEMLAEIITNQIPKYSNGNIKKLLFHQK
Chain of Cytochrome P450 3A4 (Homo sapiens) (P08684 whole entry, looked up): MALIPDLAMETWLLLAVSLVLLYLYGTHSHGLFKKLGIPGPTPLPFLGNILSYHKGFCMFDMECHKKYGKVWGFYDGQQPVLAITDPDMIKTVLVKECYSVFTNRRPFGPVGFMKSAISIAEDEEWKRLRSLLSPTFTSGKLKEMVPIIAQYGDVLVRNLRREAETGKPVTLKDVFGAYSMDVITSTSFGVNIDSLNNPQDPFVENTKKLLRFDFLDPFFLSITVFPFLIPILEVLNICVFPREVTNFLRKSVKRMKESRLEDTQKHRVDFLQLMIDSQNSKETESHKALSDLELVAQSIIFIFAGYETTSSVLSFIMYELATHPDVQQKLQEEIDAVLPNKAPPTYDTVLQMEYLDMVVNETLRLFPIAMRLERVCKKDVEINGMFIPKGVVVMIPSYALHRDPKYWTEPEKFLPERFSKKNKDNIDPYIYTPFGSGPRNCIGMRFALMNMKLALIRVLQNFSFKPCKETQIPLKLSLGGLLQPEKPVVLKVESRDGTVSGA
Chain of Ubiquitin carboxyl-terminal hydrolase 1 (Homo sapiens) (O94782 whole entry, looked up): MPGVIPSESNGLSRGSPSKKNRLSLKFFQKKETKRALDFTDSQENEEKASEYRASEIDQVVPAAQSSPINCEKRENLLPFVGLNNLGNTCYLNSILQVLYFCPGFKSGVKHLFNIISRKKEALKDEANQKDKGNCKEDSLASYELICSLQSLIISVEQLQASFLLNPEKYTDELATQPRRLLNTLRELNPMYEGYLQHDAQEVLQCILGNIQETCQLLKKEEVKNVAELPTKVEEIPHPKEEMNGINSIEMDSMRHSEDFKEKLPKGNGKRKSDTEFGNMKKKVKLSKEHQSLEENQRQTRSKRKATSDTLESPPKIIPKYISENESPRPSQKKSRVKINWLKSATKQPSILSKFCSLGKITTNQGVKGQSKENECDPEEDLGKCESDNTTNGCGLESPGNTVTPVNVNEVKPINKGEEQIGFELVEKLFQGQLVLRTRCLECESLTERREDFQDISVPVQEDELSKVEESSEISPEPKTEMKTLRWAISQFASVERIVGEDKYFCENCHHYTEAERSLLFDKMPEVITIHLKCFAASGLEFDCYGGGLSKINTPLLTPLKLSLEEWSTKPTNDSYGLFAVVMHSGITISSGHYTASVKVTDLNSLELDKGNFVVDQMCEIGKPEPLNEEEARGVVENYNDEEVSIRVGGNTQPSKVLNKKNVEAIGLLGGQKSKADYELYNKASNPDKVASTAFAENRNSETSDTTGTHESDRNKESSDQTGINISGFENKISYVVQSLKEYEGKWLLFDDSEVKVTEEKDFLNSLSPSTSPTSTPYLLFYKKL
Chain of Dual specificity protein kinase CLK4 (Homo sapiens) (Q9HAZ1 whole entry, looked up): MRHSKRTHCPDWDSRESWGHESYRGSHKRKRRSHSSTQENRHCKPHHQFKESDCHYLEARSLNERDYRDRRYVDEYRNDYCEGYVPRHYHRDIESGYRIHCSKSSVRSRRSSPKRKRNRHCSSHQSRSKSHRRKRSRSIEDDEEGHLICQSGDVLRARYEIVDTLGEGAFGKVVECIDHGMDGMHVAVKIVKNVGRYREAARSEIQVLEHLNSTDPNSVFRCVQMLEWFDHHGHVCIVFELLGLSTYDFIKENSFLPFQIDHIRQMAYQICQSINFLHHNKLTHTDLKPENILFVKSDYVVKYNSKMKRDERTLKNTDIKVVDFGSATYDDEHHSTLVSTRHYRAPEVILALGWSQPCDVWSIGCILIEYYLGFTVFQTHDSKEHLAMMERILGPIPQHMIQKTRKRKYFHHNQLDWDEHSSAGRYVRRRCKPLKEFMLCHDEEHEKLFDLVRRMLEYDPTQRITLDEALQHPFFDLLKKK
Chain of Lysosomal acid glucosylceramidase (Homo sapiens) (P04062 whole entry, looked up): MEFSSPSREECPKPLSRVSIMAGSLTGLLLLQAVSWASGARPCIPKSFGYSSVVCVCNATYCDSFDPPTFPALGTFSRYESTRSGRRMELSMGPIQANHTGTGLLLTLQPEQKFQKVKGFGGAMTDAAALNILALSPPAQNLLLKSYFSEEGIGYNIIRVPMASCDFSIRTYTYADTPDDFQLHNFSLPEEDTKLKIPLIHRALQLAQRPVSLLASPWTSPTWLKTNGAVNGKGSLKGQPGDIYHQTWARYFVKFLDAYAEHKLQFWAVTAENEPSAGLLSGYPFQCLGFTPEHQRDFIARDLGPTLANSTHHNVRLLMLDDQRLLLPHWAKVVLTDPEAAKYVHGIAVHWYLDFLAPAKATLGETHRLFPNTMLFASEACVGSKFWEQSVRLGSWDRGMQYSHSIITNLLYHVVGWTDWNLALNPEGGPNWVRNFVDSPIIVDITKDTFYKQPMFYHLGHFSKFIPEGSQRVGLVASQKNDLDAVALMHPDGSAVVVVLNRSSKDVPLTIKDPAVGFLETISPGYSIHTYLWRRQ
Chain of Cytochrome P450 1A2 (Homo sapiens) (P05177 whole entry, looked up): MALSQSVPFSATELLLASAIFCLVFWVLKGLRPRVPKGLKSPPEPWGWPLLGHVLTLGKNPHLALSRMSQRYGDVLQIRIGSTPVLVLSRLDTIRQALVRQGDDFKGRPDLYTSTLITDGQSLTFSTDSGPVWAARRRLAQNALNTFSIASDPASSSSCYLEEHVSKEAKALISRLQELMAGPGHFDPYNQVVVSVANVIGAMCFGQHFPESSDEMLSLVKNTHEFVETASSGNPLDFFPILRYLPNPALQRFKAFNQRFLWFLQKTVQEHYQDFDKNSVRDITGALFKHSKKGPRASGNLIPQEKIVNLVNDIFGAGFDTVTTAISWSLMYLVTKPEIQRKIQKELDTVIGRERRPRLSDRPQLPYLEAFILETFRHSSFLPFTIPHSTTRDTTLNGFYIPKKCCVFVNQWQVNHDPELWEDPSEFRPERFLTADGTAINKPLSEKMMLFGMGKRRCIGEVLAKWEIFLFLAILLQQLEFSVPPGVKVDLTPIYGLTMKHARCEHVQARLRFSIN
Chain of 3',5'-cyclic-AMP phosphodiesterase 4B (Homo sapiens) (Q07343 whole entry, looked up): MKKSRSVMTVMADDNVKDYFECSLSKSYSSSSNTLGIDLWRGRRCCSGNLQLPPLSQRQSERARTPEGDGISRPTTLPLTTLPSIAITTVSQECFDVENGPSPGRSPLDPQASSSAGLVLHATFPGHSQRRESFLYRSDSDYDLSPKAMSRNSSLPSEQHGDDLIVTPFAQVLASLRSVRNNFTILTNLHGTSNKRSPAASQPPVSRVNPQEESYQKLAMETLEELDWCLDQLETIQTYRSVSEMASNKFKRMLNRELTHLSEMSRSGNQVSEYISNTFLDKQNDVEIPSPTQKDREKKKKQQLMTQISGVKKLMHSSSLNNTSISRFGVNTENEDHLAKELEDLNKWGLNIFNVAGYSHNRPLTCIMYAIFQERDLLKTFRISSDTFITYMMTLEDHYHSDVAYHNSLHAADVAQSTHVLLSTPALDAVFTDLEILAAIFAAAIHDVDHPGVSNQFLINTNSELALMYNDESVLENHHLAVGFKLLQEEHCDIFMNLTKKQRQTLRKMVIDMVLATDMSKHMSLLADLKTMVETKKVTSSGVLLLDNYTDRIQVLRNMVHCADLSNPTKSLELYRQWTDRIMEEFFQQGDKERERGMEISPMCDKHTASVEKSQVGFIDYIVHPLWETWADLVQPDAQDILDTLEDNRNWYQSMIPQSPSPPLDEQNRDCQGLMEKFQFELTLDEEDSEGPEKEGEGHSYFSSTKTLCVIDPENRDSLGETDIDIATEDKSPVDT
Chain of Cytochrome P450 2C19 (Homo sapiens) (P33261 whole entry, looked up): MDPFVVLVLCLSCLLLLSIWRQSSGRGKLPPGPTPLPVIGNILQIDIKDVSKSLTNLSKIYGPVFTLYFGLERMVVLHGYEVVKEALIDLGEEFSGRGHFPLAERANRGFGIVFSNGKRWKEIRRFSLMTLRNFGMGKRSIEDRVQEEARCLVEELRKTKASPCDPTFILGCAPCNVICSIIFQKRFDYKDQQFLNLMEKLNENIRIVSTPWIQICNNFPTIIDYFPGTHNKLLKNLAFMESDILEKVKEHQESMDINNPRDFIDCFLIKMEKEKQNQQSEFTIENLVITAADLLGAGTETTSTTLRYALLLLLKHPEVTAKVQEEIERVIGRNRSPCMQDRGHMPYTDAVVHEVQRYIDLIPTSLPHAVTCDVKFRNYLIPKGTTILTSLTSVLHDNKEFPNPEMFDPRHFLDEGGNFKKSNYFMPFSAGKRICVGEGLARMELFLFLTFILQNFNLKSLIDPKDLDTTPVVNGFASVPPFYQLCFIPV

COc1ccccc1-c1ccc2ncnc(NCc3ccccc3)c2c1
inactive: Potency [1] > 11.4 µM | activity change, negative = inhibition [2] -25.6% | activity change, negative = inhibition [4] 0.253% | activity, negative = inhibition [5] -8.43% | Potency [6] > 46 µM | Potency [7] > 46 µM | Potency [8] | Potency [9] | activity change, negative = inhibition [11] -15.2% | Potency [15]
active: Potency [3] 2 µM | Potency [10] 3.98 µM | Potency [12] 3.98 µM | Potency [13] 6.31 µM | Potency [14] 2.82 µM
-12.6%: max response [11, 21]
-27.8%: max response [11, 22]

CN1CCN(c2ncc3ncc(=O)n(Cc4ccc(F)cc4)c3n2)CC1
active: Potency [3] 25.1 µM
7.12%: max response [11, 22]
5.89%: max response [11, 21]
inactive: Potency [1] > 11.4 µM | activity change, negative = inhibition [2] -13.9% | activity change, negative = inhibition [4] -8.56% | activity, negative = inhibition [5] -18.8% | Potency [6] > 9.22 µM | Potency [7] > 46 µM | Potency [8] | Potency [16] | Potency [9] | activation [17] -5.68% | activity change, negative = inhibition [11] 2.71% | Potency [12] | Potency [13] | Potency [14] | Potency [15]

CC(C)=CCC/C(C)=C/CC/C(C)=C/CC/C(C)=C/CC/C(C)=C/CC/C(C)=C/CC/C(C)=C/CC/C(C)=C/CC/C(C)=C/CO
20.4%: max response [11, 22]
6.17%: max response [11, 21]
inactive: Potency [18] | Potency [19] | outcome [20] | activity change, negative = inhibition [11] 5.78% | Potency [15]
